Measurements reported in PubChem BioAssay (EPA / NIEHS).
Where “and” joins values, the source holds several entries; their conditions need not be identical. Equal values may be shown once. Calls of active or inactive are those of the source. Rule for the calls: active = hit-call score of the fitted dose curve at least 0.9, where 1 is the maximum; inactive = score below 0.9.

read-out: Tumor necrosis factor receptor superfamily member 6 (Homo sapiens) (UniProt P25445); assay: LTEA_HepaRG_FAS: Life Technologies and Expression Analysis (LTEA) Assay for Fas cell surface death receptor (FAS) using HepaRG (AID 2283447); settings: mRNA level, 48 h; actives raise or lower the signal
In short: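 FAS transcript level was measured by TaqMan qRT-PCR against three housekeeping genes after 48 h chemical exposure. Cells were HepaRG, 0.5% DMSO vehicle, with a top concentration of 100 uM and half-log dilutions over eight points, in duplicate.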

SMILES | outcome | AC50
CCOC(=O)CC(SP(=S)(OC)OC)C(=O)OCC (stereo not given) | inactive | –
CS/C(C)=N/OC(=O)N(C)SN(C)C(=O)O/N=C(\C)SC | inactive | –
OC(c1ccc(Cl)cc1)(c1cncnc1)c1ccccc1Cl (stereo not given) | – | 81 µM (active)
C=CCC1=C(C)C(OC(=O)C2C(C=C(C)C)C2(C)C)CC1=O (stereo not given) | inactive | –
CC(C)Oc1cc(-n2nc(C(C)(C)C)oc2=O)c(Cl)cc1Cl | inactive | –
Oc1ccccc1-c1ccccc1 | inactive | –
CO/C=C(/C(=O)OC)c1ccccc1Oc1cc(Oc2ccccc2C#N)ncn1 | – | 78.4 µM (active) and 82.9 µM (active) and 81.6 µM (active)
N#CC(CCc1ccc(Cl)cc1)(Cn1cncn1)c1ccccc1 (stereo not given) | – | 76.1 µM (active)
COc1nc(NC(C)C)nc(NC(C)C)n1 | inactive | –
CNC(=S)S | inactive | –
C=CCC1=C(C)[C@@H](OC(=O)[C@@H]2[C@@H](C=C(C)C)C2(C)C)CC1=O | inactive | –
CCNc1nc(Cl)nc(NCC)n1 | inactive | –
CON(C)C(=O)Nc1ccc(Cl)c(Cl)c1 | inactive | –
CCOc1cc(Oc2ccc(C(F)(F)F)cc2Cl)ccc1[N+](=O)[O-] | – | 14.4 µM (active)
CC1=C(C(=O)Nc2ccccc2)SCCO1 | inactive | –
CC1COC(Cn2cncn2)(c2ccc(Oc3ccc(Cl)cc3)cc2Cl)O1 (stereo not given) | – | 17.9 µM (active)
CCON=C(CC)C1=C(O)CC(c2c(C)cc(C)cc2C)CC1=O (stereo not given) | inactive | –
Cc1cc(Cl)ccc1OCC(=O)O | inactive | –
CCCCNC(=O)n1c(NC(=O)OC)nc2ccccc21 | inactive | –
CCCC1COC(Cn2cncn2)(c2ccc(Cl)cc2Cl)O1 (stereo not given) | – | 72 µM (active)
